# PubChem BioAssay (NCI)
# This is part of a sample that, as a whole, favours compounds with a hit. Of some 83,000 tested, about 20% had one in any assay.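 Note: values are percent growth. 100 is the growth of untreated cells, values between 100 and 0 indicate rising inhibition; between -100 and 0 indicates cell death.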 Values without a mark were called inactive. Active and inactive are the calls of the source. How the source made its calls: active means growth percent below 10; inactive means the rest.
# System: TK-10 renal
# Test: NCI-60 one-dose screen, 48 h (100 = growth as untreated, 0 = no growth, -100 = all killed)
# Conditions: 10 µM
row,SMILES,growth
1,CSc1cc(SC)ncn1,94%
2,CCOC(=O)CNC(=O)CCCCSc1ncnc2nc[nH]c12,158%
3,COc1ccc(OC)c(/C=C/c2nc(SCc3ccccc3)n(-c3ccc(Cl)cc3)n2)c1,105%
4,c1ccc(C(NC2CC3CCC2C3)c2ccccc2)cc1 (stereo not drawn),95.9%
5,CN1CCC2(CC1)NC(=O)c1c(c3ccc(Cl)c(Cl)c3n1C)C2C#N (stereo not drawn),98.7%
6,O=[N+]([O-])c1cccc(N=Cc2ccc3c(c2)OCO3)c1,106%
7,Nc1cc2c(cc1Cl)-c1ccc([N+](=O)[O-])cc1/C2=N\O,48.7%
8,COc1ccc(OC)c2c1C(=O)CC2C (stereo not drawn),118%
9,N#CSCC1CC(O)(c2ccccc2)CC(c2ccc(Cl)cc2)O1 (stereo not drawn),-5.7% (active)
10,CCOC(=O)C1CCc2c(ccc3ccccc23)N1CCC#N (stereo not drawn),116%
11,Fc1ccc(-c2nnc(-c3c(-c4ccc(F)cc4)nc4ccccn34)o2)cc1,102%
12,O=C1/C(=C/c2ccc(Cl)cc2)SC(=Nc2ccc(Cl)cc2)N1Cc1nc2ccccc2[nH]1,104%
13,CO/N=C(/C(=O)NC1C(=O)N2C(C(=O)O)=C(COC(N)=O)CSC12)c1ccco1 (stereo not drawn),104%
14,COc1ccc(C2CC(c3ccc(N(C)C)cc3)=NN2c2ccc(S(N)(=O)=O)cc2)cc1 (stereo not drawn),44.9%
15,CN(C)CCNC(=O)c1cccn2c(=O)c3cc4ccccc4cc3nc12,-29% (active)
16,Oc1[nH]c2ccc(Cl)cc2c1/C=c1/ccc2c(c1)N=C(c1cccs1)N=2,81.5%
17,Nc1ccc2c(c1)Cc1cc(N)c(Br)cc1-2,138%
18,Cc1ccc(Nc2nnc(-c3cc(-c4ccncc4)n(-c4ccccc4)n3)s2)cc1,102%
19,O=C(N/N=C\c1cc(Cl)ccc1[N+](=O)[O-])c1ccco1,128%
20,COc1ccc2c(c1)sc1nc(-c3ccccc3)c(-c3ccsc3)n12,46.1%

row,SMILES,growth
1,O=C(N/N=C/c1ccccc1O)C(O)(c1ccccc1)c1ccccc1,53.9%
2,CCCCCCCCCCCCC1C/C=C\CCCC(=O)O1 (stereo not drawn),113%
3,O=C(Nc1cccc(Br)c1)c1cc(=O)[nH]c2ccccc12,109%
4,CC(C)=CCc1ccc(O)c(=O)cc1C(C)C,18.3%
5,Cc1occc1-c1nnc(SCC(=O)c2ccc(NC(=O)CC(C)C)cc2)o1,123%
6,CC(C)=NNc1ncnc2c1ncn2C1OC(CO)C(O)C1O (stereo not drawn),57.5%
7,CCCCCCCCCCCCCC[n+]1ccc(C(N)=O)cc1,-65.2% (active)
8,COc1ccc(Cl)cc1C(=O)Nc1nc2ccc(Cl)cc2s1,127%
9,O=C(CSSCC(=O)c1ccc(Cl)cc1)c1ccc(Cl)cc1,41.3%
10,O=[P@@]1(c2ccccc2)O[C@H](COCc2ccccc2)[C@@H](OCc2ccccc2)[C@H](OCc2ccccc2)[C@H]1O,76%
11,Nc1ncn([C@@H]2O[C@H](CO)[C@@H](O)[C@H]2O)c(=O)n1,40.5%
12,CCCCOC(=O)Oc1ccc(C(=O)Oc2ccc(OCC)cc2)cc1,117%
13,O=C1c2ccc3c4c(ccc(c24)C(=O)N1CCNCc1ccccc1)C(=O)N(CCNCc1ccccc1)C3=O,63.4%
14,CCn1cc(C(=O)O)c(=O)c2cnc(N3CCCC3)nc21,116%
15,Cc1ccc(-c2nc(/C=C3/C(=O)N(C)c4ccc(F)cc43)c3ccccn23)cc1,128%
16,COc1ccc(OC)c(/C=C/c2nc(SC)n(-c3ccc(Cl)cc3)n2)c1,92.3%
17,COc1cccc(-c2cc(-c3cccc(NS(C)(=O)=O)c3)nc(N)c2C#N)c1O,71.3%
18,CC1CN(Cc2ccccc2)C(=O)NC1=O (stereo not drawn),104%
19,Cc1cn(C2CCCCO2)c(=O)nc1NO (stereo not drawn),103%

# System: ACHN renal
# Test: as above
# Conditions: 10 µM
row,SMILES,growth [%]
1,CSc1cc(SC)ncn1,107
2,CCOC(=O)CNC(=O)CCCCSc1ncnc2nc[nH]c12,104
3,COc1ccc(OC)c(/C=C/c2nc(SCc3ccccc3)n(-c3ccc(Cl)cc3)n2)c1,80.8
4,c1ccc(C(NC2CC3CCC2C3)c2ccccc2)cc1 (stereo not drawn),98.9
5,CN1CCC2(CC1)NC(=O)c1c(c3ccc(Cl)c(Cl)c3n1C)C2C#N (stereo not drawn),73.9
6,O=[N+]([O-])c1cccc(N=Cc2ccc3c(c2)OCO3)c1,122
7,Nc1cc2c(cc1Cl)-c1ccc([N+](=O)[O-])cc1/C2=N\O,63.3
8,COc1ccc(OC)c2c1C(=O)CC2C (stereo not drawn),113
9,N#CSCC1CC(O)(c2ccccc2)CC(c2ccc(Cl)cc2)O1 (stereo not drawn),48.3
10,CCOC(=O)C1CCc2c(ccc3ccccc23)N1CCC#N (stereo not drawn),115
11,Fc1ccc(-c2nnc(-c3c(-c4ccc(F)cc4)nc4ccccn34)o2)cc1,83.2
12,O=C1/C(=C/c2ccc(Cl)cc2)SC(=Nc2ccc(Cl)cc2)N1Cc1nc2ccccc2[nH]1,91.9
13,CO/N=C(/C(=O)NC1C(=O)N2C(C(=O)O)=C(COC(N)=O)CSC12)c1ccco1 (stereo not drawn),98.3
14,COc1ccc(C2CC(c3ccc(N(C)C)cc3)=NN2c2ccc(S(N)(=O)=O)cc2)cc1 (stereo not drawn),35.2
15,CN(C)CCNC(=O)c1cccn2c(=O)c3cc4ccccc4cc3nc12,14.7
16,Oc1[nH]c2ccc(Cl)cc2c1/C=c1/ccc2c(c1)N=C(c1cccs1)N=2,58
17,Nc1ccc2c(c1)Cc1cc(N)c(Br)cc1-2,87
18,Cc1ccc(Nc2nnc(-c3cc(-c4ccncc4)n(-c4ccccc4)n3)s2)cc1,83
19,O=C(N/N=C\c1cc(Cl)ccc1[N+](=O)[O-])c1ccco1,105
20,COc1ccc2c(c1)sc1nc(-c3ccccc3)c(-c3ccsc3)n12,54.2

row,SMILES,growth [%]
1,O=C(N/N=C/c1ccccc1O)C(O)(c1ccccc1)c1ccccc1,35.5
2,CCCCCCCCCCCCC1C/C=C\CCCC(=O)O1 (stereo not drawn),104
3,O=C(Nc1cccc(Br)c1)c1cc(=O)[nH]c2ccccc12,98.5
4,CC(C)=CCc1ccc(O)c(=O)cc1C(C)C,24.8
5,Cc1occc1-c1nnc(SCC(=O)c2ccc(NC(=O)CC(C)C)cc2)o1,109
6,CC(C)=NNc1ncnc2c1ncn2C1OC(CO)C(O)C1O (stereo not drawn),12.3
7,CCCCCCCCCCCCCC[n+]1ccc(C(N)=O)cc1,65.6
8,COc1ccc(Cl)cc1C(=O)Nc1nc2ccc(Cl)cc2s1,85.9
9,O=C(CSSCC(=O)c1ccc(Cl)cc1)c1ccc(Cl)cc1,82.1
10,O=[P@@]1(c2ccccc2)O[C@H](COCc2ccccc2)[C@@H](OCc2ccccc2)[C@H](OCc2ccccc2)[C@H]1O,78.7
11,Nc1ncn([C@@H]2O[C@H](CO)[C@@H](O)[C@H]2O)c(=O)n1,11.8
12,CCCCOC(=O)Oc1ccc(C(=O)Oc2ccc(OCC)cc2)cc1,90.2
13,O=C1c2ccc3c4c(ccc(c24)C(=O)N1CCNCc1ccccc1)C(=O)N(CCNCc1ccccc1)C3=O,85.4
14,CCn1cc(C(=O)O)c(=O)c2cnc(N3CCCC3)nc21,100
15,Cc1ccc(-c2nc(/C=C3/C(=O)N(C)c4ccc(F)cc43)c3ccccn23)cc1,88.5
16,COc1ccc(OC)c(/C=C/c2nc(SC)n(-c3ccc(Cl)cc3)n2)c1,67.9
17,COc1cccc(-c2cc(-c3cccc(NS(C)(=O)=O)c3)nc(N)c2C#N)c1O,43.3
18,CC1CN(Cc2ccccc2)C(=O)NC1=O (stereo not drawn),109
19,Cc1cn(C2CCCCO2)c(=O)nc1NO (stereo not drawn),110
